# Test results: the supplement of paper PMC8728848
# The entries come from a sample that favours the strongest signals as a whole.
# What was measured:
# Test in all cases: glycan array binding signal (z-score within array); higher = stronger binding
# Conditions in all cases: glycan notation: IUPAC condensed, linker removed; mutation: R343K
# [1] = target: Fuc(a1-2)Gal
# Procedure, shortened: (§1)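 The binding signal is a Z-score computed within each array and averaged over linkers. Arrays of the same protein sequence at different concentrations or buffers were also averaged together. Data originate from 3228 arrays in the Consortium for Functional Glycomics database, kept only where the protein sequence was available.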
# [2] = target: Fuc(a1-2)Gal(b1-4)GlcNAc(b1-3)Gal(b1-4)GlcNAc(b1-3)Gal(b1-4)GlcNAc
# Procedure, shortened: as §1
# [3] = target: Fuc(a1-2)[GalNAc(b1-3)]Gal
# Procedure, shortened: as §1
# [4] = target: Fuc(a1-3)[Gal(b1-4)]GlcNAc(b1-2)Man(a1-6)[Gal(b1-4)GlcNAc(b1-2)Man(a1-3)]Man(b1-4)GlcNAc(b1-4)GlcNAc
# Procedure, shortened: as §1
# [5] = target: Fuc(a1-3)[Gal(b1-4)]GlcNAc(b1-4)Gal(b1-4)[Fuc(a1-3)]GlcNAc
# Procedure, shortened: as §1
# [6] = target: Gal(b1-3)GalNAc(b1-3)Gal(a1-4)Gal(b1-4)Glc
# Procedure, shortened: as §1
# [7] = target: Gal(b1-4)GalNAc(a1-3)[Fuc(a1-2)]Gal(b1-4)GlcNAc
# Procedure, shortened: as §1
# [8] = target: Gal(b1-4)GlcNAc(a1-6)Gal(b1-4)GlcNAc
# Procedure, shortened: as §1
# [9] = target: Gal(b1-4)GlcNAc(b1-6)GalNAc
# Procedure, shortened: as §1
# [10] = target: Gal3S(b1-3)GlcNAc
# Procedure, shortened: as §1
# [11] = target: Gal3S(b1-3)[Fuc(a1-4)]GlcNAc
# Procedure, shortened: as §1
# [12] = target: Glc(b1-4)Glc
# Procedure, shortened: as §1
# [13] = target: GlcA(b1-6)Gal
# Procedure, shortened: as §1
# [14] = target: GlcNAc(b1-2)Gal(b1-3)GalNAc
# Procedure, shortened: as §1
# [15] = target: Man(a1-2)Man(a1-3)[Man(a1-2)Man(a1-6)]Man
# Procedure, shortened: as §1
# [16] = target: Man(a1-2)Man(a1-3)[Man(a1-2)Man(a1-6)]Man(a1-6)[Man(a1-2)Man(a1-2)Man(a1-3)]Man
# Procedure, shortened: as §1
# [17] = target: Man(a1-2)Man(a1-3)[Man(a1-6)]Man(a1-6)[Man(a1-2)Man(a1-3)]Man(b1-4)GlcNAc(b1-4)GlcNAc
# Procedure, shortened: as §1
# [18] = target: Man(a1-3)[Man(a1-6)]Man(a1-6)[Man(a1-2)Man(a1-3)]Man(b1-4)GlcNAc(b1-4)GlcNAc
# Procedure, shortened: as §1
# [19] = target: Man(a1-3)[Man(a1-6)]Man(a1-6)[Man(a1-3)]Man
# Procedure, shortened: as §1
# [20] = target: Neu5Ac(a2-3)Gal(b1-3)GalNAc(b1-3)Gal(a1-4)Gal(b1-4)Glc
# Procedure, shortened: as §1
# [21] = target: Neu5Ac(a2-3)Gal(b1-3)GalNAc6S
# Procedure, shortened: as §1
# [22] = target: Neu5Ac(a2-3)Gal(b1-3)GlcNAc
# Procedure, shortened: as §1
# [23] = target: Neu5Ac(a2-3)Gal(b1-4)GlcNAc(b1-3)Gal(b1-4)GlcNAc(b1-3)Gal(b1-4)GlcNAc
# Procedure, shortened: as §1
# [24] = target: Neu5Ac(a2-6)GalNAc(b1-4)GlcNAc
# Procedure, shortened: as §1
# [25] = target: Neu5Ac9Ac(a2-6)Gal(b1-4)GlcNAc
# Procedure, shortened: as §1
# [26] = target: Neu5Gc(a2-6)Gal(b1-4)GlcNAc
# Procedure, shortened: as §1
binder,measurement,setting,value
Surfactant Protein D (Human); Neck + Carbohydrate Recognition Domain (NCRD) (Homo sapiens) (protein) MLLFLLSALVLLTQPLGYLEAEMKTYSHRTMPSACTLVMCSSVESGLPGRDRDGREGPRGEKGDPGLPGAAGQAGMPGQAGPVGPKGDNGSVGEPGPKGDTGPSGPPGPPGVPGPAGREGALGKQGNIGPQGKPGPKGEAGPKGEVGAPGMQGSAGARGLAGPKGERGVPGERGVPGNTGAAGSAGAMGPQGSPGARGPPGLKGDKGIPGDKGAKGESGLPDVASLRQQVEALQGQVQHLQAAFSQYKKVELFPNGQSVGEKIFKTAQFVKPFTEAQLLCTQAGGQLASPRSAAENAALQQLVVAKNEAAFLSMTDSKTEGKFTYPTGESLVYSNWAPGEPNDDGGSEDCVEIFTNGKWNDKACGEKRLVVCEF,glycan array binding signal (z-score),[1],-0.147
same,glycan array binding signal (z-score),[2],-0.143
same,glycan array binding signal (z-score),[3],-0.145
same,glycan array binding signal (z-score),[4],-0.147
same,glycan array binding signal (z-score),[5],-0.157
same,glycan array binding signal (z-score),[6],-0.147
same,glycan array binding signal (z-score),[7],-0.145
same,glycan array binding signal (z-score),[8],-0.153
same,glycan array binding signal (z-score),[9],-0.151
same,glycan array binding signal (z-score),[10],-0.155
same,glycan array binding signal (z-score),[11],-0.153
same,glycan array binding signal (z-score),[12],-0.153
same,glycan array binding signal (z-score),[13],-0.146
same,glycan array binding signal (z-score),[14],-0.159
same,glycan array binding signal (z-score),[15],5.42
same,glycan array binding signal (z-score),[16],10.9
same,glycan array binding signal (z-score),[17],5.1
same,glycan array binding signal (z-score),[18],7.96
same,glycan array binding signal (z-score),[19],5.92
same,glycan array binding signal (z-score),[20],-0.155
same,glycan array binding signal (z-score),[21],-0.156
same,glycan array binding signal (z-score),[22],-0.142
same,glycan array binding signal (z-score),[23],-0.143
same,glycan array binding signal (z-score),[24],-0.155
same,glycan array binding signal (z-score),[25],-0.15
same,glycan array binding signal (z-score),[26],-0.155
